Measured values reported in ChEMBL document CHEMBL3988442, “University of Dundee, Small-Polar-MMV Screening Library” (2021).
The whole screen tested about 48,000 compounds, of which about 13,000 (27%) showed an effect of 50% or more. The list shows a part of the results.

These compounds were tested on Wolbachia pipientis (assay: Anti-Wolbachia Cell-Based Screen). Conditions: 5 µM.
Format: functional
Set-up: scale not given: in the data most compounds retested in dose-response had high values

Going from `Cc1nc[nH]c1CN1CCCC(CNC(=O)c2ccncn2)C1` (centres undefined) to `Cn1cc(Cl)c(CN2CCCC(Cn3cc(CO)nn3)C2)n1` (centres undefined), the “Percent Effect” value rises from -3.697% to -2.88%.

First: c1cncc(OCc2nc(C3CC3)nn2-c2ccc3c(c2)OCCO3)c1
Second: CCOc1cccc2c1OCC(=O)N(c1ccc3c(c1)OCCO3)C2
The “Percent Effect” value of the first is lower: 1.227% for the first, 123.7% for the second.

First: CCS(=O)(=O)N1CCC2(CC(=O)N(c3ccc4c(c3)OCO4)C2)C1 (centres undefined)
Second: CN(C)C(=O)N1CCC2(CC(=O)N(c3ccc4c(c3)OCO4)C2)C1 (centres undefined)
The “Percent Effect” value of the first is lower: -0.7388% for the first, 3.437% for the second.

Compared with `CCOc1cccc2c1OCC(C(=O)NS(=O)(=O)Cc1ccccc1)=C2`, `CCOc1cccc2c1OCC(C(=O)NC(C)Cn1cccn1)=C2` (centres undefined) is higher in “Percent Effect” value: -3.971% for the first, -1.745% for the second.

First: CCOc1ccccc1C(=O)NS(=O)(=O)c1ccc2c(c1)OCCCO2
Second: CCOc1cccc2c1OCC(=O)N(c1ccc3c(c1)OCO3)C2
The “Percent Effect” value of the first is lower: -4.596% for the first, 112.1% for the second.

Going from `CCOc1cccc2c1OCC(=O)N(c1ccc(N(C)C)cc1)C2` to `CN(Cc1ccc(Cl)s1)C(=O)CN(C)C1CCCc2ccccc21` (centres undefined), the “Percent Effect” value falls from 138.3% to -6.291%.

First: Cc1nn(C)cc1C(C)Nc1ncc(C(N)=O)cc1Cl (centres undefined)
Second: Cc1cc(NC(=O)NCC(C)O)n(C)n1 (centres undefined)
The “Percent Effect” value of the first is lower: -11.95% for the first, -6.671% for the second.

Going from `COC(=O)CC(NC(=O)c1cccc(N2CCCC2=O)c1)c1cccs1` (centres undefined) to `COc1ccsc1C(=O)Nc1cc(CN2CCOCC2)ccc1C`, the “Percent Effect” value falls from 6.294% to -3.737%.

Going from `O=C(CCN1CCSCC1c1ccccc1)N1CCOCC1` (centres undefined) to `Cc1ccsc1CN(C)C(=O)c1ccc(N2CCOCC2)c(F)c1`, the “Percent Effect” value rises from 2.279% to 8.665%.

Compared with `Fc1ccc(CN2CCC3(CC2)CC(c2cccnc2)CO3)cc1.O=C(O)C(F)(F)F.O=C(O)C(F)(F)F` (centres undefined), `COc1ccc(CN2CCC3(CC2)CC(c2cccnc2)CO3)cc1.O=C(O)C(F)(F)F.O=C(O)C(F)(F)F` (centres undefined) is higher in “Percent Effect” value: 97.05% for the first, 103.1% for the second.

First: COCCN1CCC2(CC1)CC(c1cccnc1)CO2.O=C(O)C(F)(F)F (centres undefined)
Second: O=C(O)C(F)(F)F.O=C(O)C(F)(F)F.c1cncc(C2COC3(CCN(CC4CC4)CC3)C2)c1 (centres undefined)
The “Percent Effect” value of the first is higher: 117.3% for the first, 1.552% for the second.

Going from `O=C(O)C(F)(F)F.O=S(=O)(C1CC1)N1CCC2(CC1)CC(Oc1cccnc1)CO2` (centres undefined) to `Fc1ccc(N2CCC3(CC2)CC(OCc2cccnc2)CO3)cc1.O=C(O)C(F)(F)F` (centres undefined), the “Percent Effect” value falls from 3.761% to -13.34%.

Compared with `O=C(NC1COC2(CCN(CC3CCC3)CC2)C1)c1ccccn1.O=C(O)C(F)(F)F` (centres undefined), `O=C(O)C(F)(F)F.O=C(O)C(F)(F)F.c1cncc(C2COC3(CCN(CC4CCOCC4)CC3)C2)c1` (centres undefined) is higher in “Percent Effect” value: 9.161% for the first, 107.8% for the second.

First: COCCN1CCC2(CC1)CC(Nc1ccc(C)nn1)CO2.O=C(O)C(F)(F)F (centres undefined)
Second: O=C(O)C(F)(F)F.O=C(O)C(F)(F)F.c1cncc(C2COC3(CCN(Cc4ccsc4)CC3)C2)c1 (centres undefined)
The “Percent Effect” value of the first is lower: -23.59% for the first, 104.8% for the second.

Going from `Fc1cnc(N2CCC3(CC2)CC(OCc2cccnc2)CO3)nc1.O=C(O)C(F)(F)F.O=C(O)C(F)(F)F` (centres undefined) to `O=C(O)C(F)(F)F.O=C(O)C(F)(F)F.O=C(O)C(F)(F)F.c1cncc(CN2CCC3(CC2)CC(c2cccnc2)CO3)c1` (centres undefined), the “Percent Effect” value rises from -2.608% to 108.2%.

Going from `OC1(c2cn(CC3CCN(C4CCSC4)CC3)nn2)CCCC1` (centres undefined) to `OCc1cn(CC2CCN(C3CCSC3)CC2)nn1` (centres undefined), the “Percent Effect” value falls from -24.22% to -25.36%.

Going from `Cc1nccn1-c1ccc(NC(=O)C2CCCN2CC2CC2)cc1` (centres undefined) to `Cc1ccc(N2C(=O)N[C@@H]3CCN(C(=O)C4CC4)[C@@H]3C2=O)cc1`, the “Percent Effect” value falls from 11.95% to 11.16%.

Compared with `Cc1cc(-n2cncn2)ccc1C(=O)Nc1ccc(N2CCCC2)cn1`, `Cc1ccc(C(=O)N2CCC(n3cc(CO)nn3)CC2)cn1` is higher in “Percent Effect” value: -10.21% for the first, 1.663% for the second.

Going from `FC(F)(F)CCN(Cc1ccon1)C1CCC1` to `CN1CCC(N(CCc2ccccc2)Cc2noc(C3CC3)n2)CC1`, the “Percent Effect” value rises from 0.2197% to 8.424%.

Compared with `COc1ccc(CN2CCC3(CCN(c4cccnc4)C3=O)C2)cc1.O=C(O)C(F)(F)F.O=C(O)C(F)(F)F` (centres undefined), `O=C(O)C(F)(F)F.O=C(O)C(F)(F)F.O=C(c1ccsc1)N1CCOC2(CCN(Cc3cccnc3)CC2)C1` is lower in “Percent Effect” value: -2.008% for the first, -15.45% for the second.

Compared with `O=C1COc2cc(C(=O)NS(=O)(=O)c3ccccc3F)ccc2N1`, `Cc1ccc(C(=O)NCCNCC2CNc3ccnn3C2)cc1F` (centres undefined) is lower in “Percent Effect” value: -1.273% for the first, -3.46% for the second.

Compared with `Cc1ccc(C(CNCc2c[nH]nc2C)N(C)C)cc1.Cl` (centres undefined), `COc1ccc(C(O)CNC(=O)Nc2cc(C)nn2C)cc1` (centres undefined) is higher in “Percent Effect” value: -30.61% for the first, -16.1% for the second.

Compared with `COCCN1C(=O)[C@H]2CC[C@@H]1CN(c1nccc(C)n1)C2`, `COCCN1C(=O)[C@H]2CC[C@@H]1CN(c1ncccn1)C2` is lower in “Percent Effect” value: 1.615% for the first, -42.86% for the second.

Going from `CS(=O)(=O)N1C[C@@H]2CC[C@H](C1)N(Cc1cscn1)C2=O` to `O=C1[C@H]2CC[C@H](CN(C3CCOCC3)C2)N1Cc1cscn1`, the “Percent Effect” value falls from -6.714% to -44.85%.

Compared with `COCCN1C(=O)[C@H]2CC[C@@H]1CN(Cc1nnc(C3CC3)o1)C2`, `O=C1[C@H]2CC[C@H](CN(Cc3nnc(C4CC4)o3)C2)N1Cc1cscn1` is higher in “Percent Effect” value: 101% for the first, 105.2% for the second.

Compared with `CCC1CN(Cc2nnc(C3CC3)o2)CCN1CCOC` (centres undefined), `Cc1cnn(C2CN(Cc3nnc(C4CC4)o3)C2)c1` is higher in “Percent Effect” value: -15.54% for the first, 1.311% for the second.

First: COCCN1C(=O)[C@H]2CC[C@@H]1CN(Cc1nnc(-c3ccccc3)o1)C2
Second: CCc1nc(CN(C)C2CCN(CCOc3ccccc3)C2)no1 (centres undefined)
The “Percent Effect” value of the first is higher: 112.1% for the first, 109.8% for the second.

Going from `CCS(=O)(=O)CC(C)N(C)C(=O)NCCc1cccc(F)c1F` (centres undefined) to `CCCc1nc(CN(CC)C(=O)c2ccc(OC)c(OC)c2)no1`, the “Percent Effect” value rises from -8.987% to -5.69%.

Compared with `CCc1ccc(CN(C)c2ccc(-c3nc(COC)no3)cn2)nc1`, `CCCc1nc(CN(CC)C(=O)c2ccc3ncsc3c2)no1` is higher in “Percent Effect” value: -21.07% for the first, -3.567% for the second.

Compared with `Cc1nc2n(n1)CC(Nc1cc(C(F)(F)F)nc3ncnn13)CC2` (centres undefined), `CC(=O)NCC1CN(c2ccc3c(Cl)ccnc3c2F)CCO1` (centres undefined) is lower in “Percent Effect” value: 10.68% for the first, -19.58% for the second.

Compared with `CCc1nc(CN(C)C2CCN(CCNS(=O)(=O)CC)C2)no1` (centres undefined), `CCc1nc(CN(C)C2CCN(CCCOc3ccccc3)C2)no1` (centres undefined) is higher in “Percent Effect” value: 8.032% for the first, 76.47% for the second.

Going from `CCc1nc(CN(C)C2CCN(Cc3ccc(C#N)cc3F)C2)no1` (centres undefined) to `CCCc1nc(CN(CC)C(=O)c2onc3ccccc23)no1`, the “Percent Effect” value rises from 1.706% to 89.45%.

Going from `Cc1ccc(NC2(C(=O)NCCCN)CCCC2)cc1` to `Cc1ccc([C@@H]2CN(C(=O)c3ccc[nH]3)C[C@H]2NC(=O)C2CC2)cc1`, the “Percent Effect” value rises from -6.352% to 0.8109%.

Going from `O=C(CC1CCN(c2cccnn2)CC1)Nc1cccnc1` to `O=C(CC1CCN(c2cccnn2)CC1)Nc1nncs1`, the “Percent Effect” value rises from 90.02% to 96.76%.

Going from `CN(CC(=O)Nc1nncs1)CC1CCCN1c1cccnn1` (centres undefined) to `CN(CC(=O)Nc1cccnc1)CC1CCCN1c1cccnn1` (centres undefined), the “Percent Effect” value falls from -0.3075% to -11.55%.

First: O=C(Nc1nncs1)N1CCC(CCO)CC1
Second: Cc1ccoc1C(=O)N1CCC(n2cc(CO)nn2)CC1
The “Percent Effect” value of the first is lower: -8.889% for the first, -7.426% for the second.

Going from `O=C(C[C@H]1[C@H]2CN(C(=O)CO)C[C@@H]12)Nc1cccnc1` to `CCNC(=O)N1CC(c2nc(Cc3ccccc3)no2)C1`, the “Percent Effect” value falls from 10.82% to -5.949%.

Going from `CCN(Cc1noc(C2CCC2)n1)C(=O)CCc1cc2n(n1)CCNC2` to `CCN(Cc1noc(C2CCC2)n1)C(=O)c1cnc2ccccc2c1`, the “Percent Effect” value rises from -16.19% to 94.43%.

Going from `Cn1ccnc1CN(CCO)C(=O)c1cnc2ccccc2c1` to `CCN(Cc1noc(C2CC2)n1)C(=O)c1onc2ccccc12`, the “Percent Effect” value rises from -19.73% to 98.35%.

Going from `Cc1noc(COCC(=O)Nc2cc(C)c(Br)cn2)n1` to `Cc1noc(C)c1CC(=O)NCC(CC(C)C)N1CCOCC1` (centres undefined), the “Percent Effect” value rises from -3.051% to -1.173%.

Compared with `Cc1nn(C)cc1-c1ccnc(N2CCN(c3cnccn3)CC2)n1`, `CN1CCN(c2nccc(-c3cncnc3C3CCCCC3)n2)CC1` is higher in “Percent Effect” value: 17.52% for the first, 58.46% for the second.

Compared with `CN1CCCN(c2nccc(-c3cncnc3C3CCCCC3)n2)CC1`, `CCc1ncc2c(n1)CN(c1nccc(C3CCCC3)n1)C2` is lower in “Percent Effect” value: 86.07% for the first, 14.73% for the second.

Compared with `Cc1cc(NC(=O)NCC(CC(C)C)N2CCOCC2)n(C)n1` (centres undefined), `Cc1cc(NC(=O)NCC(C(C)C)N2CCOCC2)n(C)n1` (centres undefined) is higher in “Percent Effect” value: 103.9% for the first, 115.8% for the second.

First: CC(C)CC(CNC(=O)NCc1cc[nH]n1)N1CCOCC1 (centres undefined)
Second: CCn1cnnc1CNC(=O)NCC(C(C)C)N1CCOCC1 (centres undefined)
The “Percent Effect” value of the first is higher: 6.619% for the first, -2.117% for the second.

First: Cc1cc(NC(=O)NCC(C)N2CCOCC2)n(C)n1 (centres undefined)
Second: CCC(CC)C(CNC(=O)Nc1cc(C)nn1C)N1CCOCC1 (centres undefined)
The “Percent Effect” value of the first is higher: 113% for the first, -3.913% for the second.

Going from `Cc1ccc(F)cc1NC(=O)NCC(C)N1CCOCC1` (centres undefined) to `Cc1c(NC(=O)NCC(C)N2CCOCC2)cccc1OC(F)F` (centres undefined), the “Percent Effect” value falls from 9.148% to -9.929%.

Going from `CCC(CC)C(O)CNC(=O)Nc1cc(C)nn1C` (centres undefined) to `CC(O)c1cn(C2CCN(C(=O)C3(C)CCN(C)CC3)CC2)nn1` (centres undefined), the “Percent Effect” value falls from 91.79% to 3.786%.

Compared with `CC(C)CS(=O)(=O)N1CCC2(CN(c3cccc(F)c3)C(=O)CN2C)C1.O=C(O)C(F)(F)F` (centres undefined), `C=C1C(C)(C)[C@H]2CC[C@]1(C(=O)N1CCC(n3cc(CO)nn3)CC1)C2` is higher in “Percent Effect” value: 10.41% for the first, 93.63% for the second.

Compared with `C=C1C(C)(C)[C@H]2CC[C@]1(C(=O)N1CCC(Cn3cc(CO)nn3)CC1)C2`, `C=C1C(C)(C)[C@H]2CC[C@]1(C(=O)N1CCC(n3cc(CCO)nn3)CC1)C2` is higher in “Percent Effect” value: 87.91% for the first, 95.18% for the second.

In the case of `CC1(C(=O)N2CCC(n3cc(C4(O)CCCC4)nn3)CC2)CCCCC1`, the “Percent Effect” value is reported as -2.498%.
